Measurements: PubChem BioAssay (NCI)
About 79,000 compounds went through this panel and 15% of them were active in at least one assay; those are over-represented in the sample as a whole. The source made the active and inactive calls. Rule as the data show it: active = growth inhibition above about 70%; inactive = the rest.

Assays:
[1] = NCI Yeast Anticancer Drug Screen. Data for the rad50 strain (AID 155);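 also: 0% = growth of vehicle-only cultures of the same strain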; conditions: S. cerevisiae rad50 strain growth inhibition; at 50.0 µM; stronger effect = higher value
In short: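 Growth of the mutant yeast was measured after compound exposure and referenced to vehicle-treated cultures.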

[2] = NCI Yeast Anticancer Drug Screen. Data for the mec2-1 strain (AID 157); conditions: S. cerevisiae mec2-1 strain, at 50.0 µM, stronger effect = higher value
In short: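 Each compound was tested on mec2-1 yeast, a strain altered in DNA damage repair or cell cycle control. Growth inhibition is reported relative to vehicle.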

[3] = NCI Yeast Anticancer Drug Screen. Data for the sgs1 mgt1 strain (AID 161);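 also: 0% = growth of cultures given vehicle only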; conditions: S. cerevisiae sgs1 mgt1 strain, at 50.0 µM, stronger effect = higher value
In short: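 Test agents were incubated with a DNA-repair-mutant yeast strain. Growth was then read and compared against vehicle-treated controls.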

[4] = NCI Yeast Anticancer Drug Screen. Data for the cln2 rad14 strain (AID 165);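 also: 0% = growth equal to vehicle treated cultures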; conditions: S. cerevisiae cln2 rad14 strain, at 50.0 µM, stronger effect = higher value
In short: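 Test compounds were added to cln2 rad14 yeast cultures; inhibition of growth was then determined by comparison with vehicle treatment.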

[5] = NCI Yeast Anticancer Drug Screen. Data for the bub3 strain (AID 167); conditions: S. cerevisiae bub3 mutant strain, at 50.0 µM, stronger effect = higher value
In short: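 Whole-cell yeast assay. The mutant strain was incubated with compounds, and growth inhibition was determined by comparison with vehicle-treated cells.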

[6] = NCI Yeast Anticancer Drug Screen. Data for the mlh1 rad18 strain (AID 175); conditions: S. cerevisiae mlh1 rad18 strain growth inhibition; at 50.0 µM; stronger effect = higher value
In short: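 Inhibition values reflect reduced growth of mutant yeast versus vehicle-treated controls following compound exposure; the mutations affect DNA damage repair.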

Measured: growth inhibition

O=C(NNC(O)C(F)(F)F)c1ccccc1 (stereo unspecified)
inactive: [1] 12.3% | [2] 2.4% | [3] 10.1% | [4] -35.2% | [5] 11.2% | [6] 1.5%

Nc1nc(-c2cc(-c3ccco3)nc(N)n2)cc(-c2ccco2)n1
inactive: [1] -8.2% | [2] -13.6% | [3] -20.8% | [4] -17.8% | [5] -35.6% | [6] -17.6%

CCCCCCCCCCCCCCCCCC(=O)N/N=C\c1ccc(O)c(OC)c1
inactive: [1] -11.6% | [2] -13.6% | [3] -9.35% | [4] -56.8% | [5] -2.55% | [6] 6.5%

CC(=O)Nc1cc2cc(N)ccc2oc1=O
inactive: [1] -6.2% | [2] 0.4% | [3] 8.9% | [4] 10.4% | [5] 15.2% | [6] 16.6%

CN(C)S(=O)(=O)C(c1ccccc1)C(O)(c1ccccc1)c1ccc(Cl)cc1 (stereo unspecified)
inactive: [2] 45.5% | [3] 54.1% | [4] 22.9% | [5] 16.8% | [6] 57%
active: [1] 72.1%

CC1CCCC(C)(C)/C1=N/O (stereo unspecified)
inactive: [1] 16.1% | [2] 20.2% | [3] 12.5% | [4] 12.8% | [5] 20.8% | [6] 6.7%

CS(=O)(=O)ON1C(=O)c2ccccc2C1=O
inactive: [1] 9.9% | [2] -52% | [3] -3.9% | [4] 6.5% | [5] -2.6% | [6] -9.55%

CCCCCCCCn1nnnc1C(F)(F)F
inactive: [1] -3.1% | [2] 8.45% | [3] 6.75% | [4] -15.1% | [5] 1.45% | [6] -0.45%

Nc1ccccc1/C=C/c1ccnc2ccccc12
inactive: [1] 3.7% | [2] 2.55% | [3] 23.6% | [4] 10.2% | [5] -18.1% | [6] 47.8%

CCCCSc1ccc2n(C)c(-c3ccc(/C=N\NC(=O)c4ccc(C(=O)N/N=C\c5ccc(-c6c[n+]7cc(SCCCC)ccc7n6C)cc5)cc4)cc3)c[n+]2c1
inactive: [1] -15.8% | [2] -14.7% | [3] -17.9% | [4] -8.45% | [5] -7.1% | [6] -1.65%

CCCCCCCCCCCCNC(=O)c1ccccc1O
inactive: [1] 13.2% | [2] 23.6% | [3] 17.9% | [4] 20.8% | [5] 10.6% | [6] 35.8%

CCOC(=O)c1c2ccc(/C=C/c3ccccc3)ccc-2c(C(=O)OCC)c1N
inactive: [1] -16.6% | [2] -7.25% | [3] -23.9% | [4] 10.6% | [5] -32% | [6] -22.6%

COC(=O)C1=C(C(=O)OC)C2(C3C(SC)=CC(C)(C)CC3S1)N(Cc1ccccc1)CCN2Cc1ccccc1 (stereo unspecified)
inactive: [1] -7.65% | [2] -5.25% | [3] -9.95% | [4] 9.05% | [5] -8.7% | [6] -27.2%

CCCC(C)(CC)C(=O)O (stereo unspecified)
inactive: [1] 7.45% | [2] -14.8% | [3] 14.4% | [4] -10.3% | [5] 1.95% | [6] 34.8%

O=C1CN(CCN2CCCCC2)CC(=O)N2Cc3ccccc3CN12
inactive: [1] -10.1% | [2] 2.85% | [3] 12.1% | [4] -1.55% | [5] 7.8% | [6] 14.2%

O=C1OC(C2OC(=O)C(=O)C2C(=O)c2ccccc2Cl)C(C(=O)c2ccccc2Cl)C1=O (stereo unspecified)
inactive: [1] 58.4% | [2] 23.9% | [3] 49.5% | [4] 19.1% | [5] 7.15% | [6] 53.5%

O=c1[nH]nc(SCc2ccccc2)c(=O)n1C(c1ccccc1)c1ccccc1
inactive: [1] 26.4% | [2] 12.4% | [3] 18.6% | [4] 28.2% | [5] 8.05% | [6] 5.3%

CN(C)CCNC(=O)CN
inactive: [1] 0.15% | [2] -12.2% | [3] 4.1% | [4] -0.6% | [5] 5.9% | [6] 2.75%

Cc1cc(NC(C)C)c(C)cc1NC(C)C
inactive: [1] 49% | [2] 31.9% | [3] 47.1% | [4] 21.8% | [5] 33.5% | [6] 43.8%

COc1ccc(Nc2nc(NS(=O)(=O)c3cc(C)c(Cl)cc3S)n[nH]2)cc1
inactive: [1] 23.4% | [2] 27.9% | [3] 3.65% | [4] 24.9% | [5] 16.9% | [6] -4.9%

O=C(NC1CCC(CC2CCC(NC(=O)C34CC5CC(CC(C5)C3)C4)CC2)CC1)C12CC3CC(CC(C3)C1)C2 (stereo unspecified)
inactive: [1] -13% | [2] 7.6% | [3] 19.3% | [4] -6.25% | [5] -1.85% | [6] 4.35%

Cn1cc(N=P(c2ccccc2)(c2ccccc2)c2ccccc2)c(=O)n(C)c1=O
inactive: [1] -5.8% | [2] 4.15% | [3] -11.1% | [4] 1.35% | [5] -2.15% | [6] 5.55%

Cc1nnc2n1N=C(c1ccc(-c3ccc([N+](=O)[O-])cc3)o1)CS2
inactive: [1] 10.7% | [2] 3.1% | [3] -1.75% | [4] 12.1% | [5] -25.8% | [6] 10.8%

CC1(C)CC2(CC(C)(C)N1O)NC(=O)OC2=O
inactive: [1] 2.5% | [2] -5.3% | [3] -1.05% | [4] -18.6% | [5] -23.1% | [6] 1.3%

Cc1c(/C=N/O)nc2ccccc2c1C(=O)O
inactive: [1] -15.1% | [2] -9.25% | [3] -6.5% | [4] -24.1% | [5] -3.85% | [6] -28.9%

O=C(NC(=S)Nc1ccc(S(=O)(=O)c2ccc(NC(=S)NC(=O)c3ccccc3)cc2)cc1)c1ccccc1
inactive: [1] -28.5% | [2] -32.6% | [3] -7.8% | [4] 8.75% | [5] -32.1% | [6] -12.6%

O=c1[nH]nc(Cc2ccccc2)n1/N=C\c1ccccc1
inactive: [1] -38.6% | [2] -20.6% | [3] -28.1% | [4] -11.3% | [5] -16.1% | [6] -43.2%

COc1cc2c(c(OC)c1OC)-c1ccc(SC)c(=O)cc1[C@@H](NC(=O)NCCCl)CC2
inactive: [1] 1.1% | [2] -16.8% | [3] -18.1% | [4] 4.6% | [5] -28.4% | [6] -10.2%

O=[N+]([O-])c1cccc(NC(c2ccccc2)S(=O)(=O)O)c1 (stereo unspecified)
inactive: [1] -5.15% | [2] -18.6% | [3] 9.65% | [4] 18.9% | [5] 8.75% | [6] 5.15%

OC(C(=S)N1CCOCC1)(c1ccccc1)c1ccccc1
inactive: [1] 5.35% | [2] 17.6% | [3] -5% | [4] 25.8% | [5] 17.7% | [6] -12.2%

CCCCCC(=C/c1ccccc1)/C=N/N1CCN(/N=C/C(=C/c2ccccc2)CCCCC)CC1
inactive: [1] 32.1% | [2] 10.8% | [3] 22.4% | [4] 3.2% | [5] -0.85% | [6] 11.2%

CCN(CC)CCCC(C)Nc1ccnc2ccc3nn(C)nc3c12 (stereo unspecified)
inactive: [1] -11.6% | [2] -4.6% | [3] -15.2% | [4] 2.25% | [5] -14% | [6] -14.3%

CCN(CC)c1ccc(N=Nc2nc(Cl)c(/C=C3\C(=O)c4ccccc4C3=C(C#N)C#N)s2)c(NC(C)=O)c1
inactive: [1] 18% | [2] 5.1% | [3] 14.2% | [4] -38.6% | [5] -12.8% | [6] -17.6%

CC(=O)N(C(C)=O)c1ccccc1/C=C1\CCOC1=O
inactive: [1] -16.4% | [2] -18.9% | [3] -2.25% | [4] -5.05% | [5] 11.6% | [6] -17.6%

CC(=O)OCC1OC2OC(C)(C)OC2C2OC(C)(C)OC12 (stereo unspecified)
inactive: [1] -13.5% | [2] 5.35% | [3] 19.2% | [4] -4.65% | [5] -7.65% | [6] -12.8%

CC(C)c1ccc(OC(=O)N(c2ccccc2)c2ccccc2)cc1
inactive: [1] 12.4% | [2] 15% | [3] -5.35% | [4] 3.5% | [5] -1.6% | [6] -2.8%

COC(=O)C(C)NC(=O)C(C)NC(=O)c1cc(OC)c(OC)c(OC)c1 (stereo unspecified)
inactive: [1] 28.2% | [2] 17.8% | [3] 17.4% | [4] 17.1% | [6] 15.8%
